Screens (PubChem)
Nox1 inhibitor: inhibitors of human NADPH oxidase 1 (Nox1); hit rate 0.81% among 16,000; inhibition, % at 6.7 µM; HT29 cells, luminol chemiluminescence ROS
Target sequence (Q9Y5S8 whole entry, looked up): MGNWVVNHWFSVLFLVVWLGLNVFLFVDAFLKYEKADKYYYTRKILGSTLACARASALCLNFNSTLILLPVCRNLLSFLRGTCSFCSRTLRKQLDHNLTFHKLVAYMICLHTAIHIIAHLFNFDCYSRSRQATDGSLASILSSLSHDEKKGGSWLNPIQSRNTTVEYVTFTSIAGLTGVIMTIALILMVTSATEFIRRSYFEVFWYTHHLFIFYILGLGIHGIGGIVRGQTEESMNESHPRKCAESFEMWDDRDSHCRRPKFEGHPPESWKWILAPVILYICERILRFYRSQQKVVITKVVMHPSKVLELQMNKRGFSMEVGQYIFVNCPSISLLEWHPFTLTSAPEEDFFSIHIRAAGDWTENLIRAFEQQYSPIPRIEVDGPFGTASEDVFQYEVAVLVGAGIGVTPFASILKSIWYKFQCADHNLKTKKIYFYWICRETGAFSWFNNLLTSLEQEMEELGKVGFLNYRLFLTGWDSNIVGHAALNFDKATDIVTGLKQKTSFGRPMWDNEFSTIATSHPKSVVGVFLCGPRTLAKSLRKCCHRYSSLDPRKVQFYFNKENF
luminol inh ctr: counter-screen for Nox1 inhibitors: inhibitors of luminol chemiluminescence; hit rate 0.4% among 16,000; HRP/luminol/H2O2 chemiluminescence counterscreen; AID 1823, 2009; inhibition, % at 6.7 µM; further: reference of the scale not given here
NOTCH ag: agonists of NOTCH signaling; NOTCH signaling luciferase reporter cells, luminescence; activation, % at 2.5 µM; hit rate 0.4% among 15,000; in the data active means activation above about 2.2%
PME-1 Maybridge: inhibitors of human PME-1 in Maybridge library; inhibition, % at 9 µM; hit rate 0.5% among 16,000; AID 2291, 2010; Protein phosphatase methylesterase 1 (Homo sapiens), Q9Y570; recombinant PME-1, FP-Rh probe fluorescence polarization; in the data active means inhibition above about 30%
Active calls of the source: *. Hits are enriched below; roughly 2.2% of the tested compounds scored in any of these assays. Unless noted, no stated cut-off is given here; in the data, active means inhibition above about 75%; inactive means the rest.

SMILES	Nox1 inhibitor	luminol inh ctr	NOTCH ag	PME-1 Maybridge
O=[N+]([O-])/C=C/c1ccc(OCc2ccccc2)cc1	-48	3	0	-7
C#CC(C)(C)N=C(N)N[N+](=O)[O-]	12	-3	-1	7
CNC(=O)Oc1ccc(-c2nc(CSc3ccc(Cl)cc3)cs2)cc1	-27	102*	0	-11
O=C1C(Cl)=C(Cl)C(=O)c2ccccc21	34	13	-1	45*
